# The list is not random: actives were taken first. Their share in the collection is about 1.1%.
# SNCA expr inhib = SNCA gene expression inhibition; HEK-293 SNCA-luciferase knock-in, luminescence, 24 h; Potency, µM (top dose mostly 57.2 µM), hits mostly inhibitors; 140,000 tested, 0.17% active; AID 1671194; further: nearly all actives have a fitted effect of over 45% in size
# SNCA viab count = cell viability loss counter-screen; HEK-293-SNCA-luc viability, GF-AFC fluorescence, 24 h; Potency, µM (titrated, usually from 57.1 µM), usual class: cytotoxic; 150,000 tested, 0.12% active; AID 1671193; further: nearly all actives have a fitted effect of over 30% in size
#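 HEK-293-SNCA-luc cells (1500/well) plated 24 h, then exposed 24 h to a dilution series; GF-AFC added 30 min at 37C, fluorescence 405/540 nm; normalised to medium-only and DMSO wells, Hill fit.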
# IP6K1 inhibitor = IP6K1 kinase inhibition; Q92551; IP6K1 kinase, ADP-Glo luminescence, 2 h; stronger effect = lower value; 140,000 tested, 0.81% active; activity change, % (series mostly up to about 58 µM); in the data active means activity change below about -25%
# Target sequence (Q92551 whole entry, looked up): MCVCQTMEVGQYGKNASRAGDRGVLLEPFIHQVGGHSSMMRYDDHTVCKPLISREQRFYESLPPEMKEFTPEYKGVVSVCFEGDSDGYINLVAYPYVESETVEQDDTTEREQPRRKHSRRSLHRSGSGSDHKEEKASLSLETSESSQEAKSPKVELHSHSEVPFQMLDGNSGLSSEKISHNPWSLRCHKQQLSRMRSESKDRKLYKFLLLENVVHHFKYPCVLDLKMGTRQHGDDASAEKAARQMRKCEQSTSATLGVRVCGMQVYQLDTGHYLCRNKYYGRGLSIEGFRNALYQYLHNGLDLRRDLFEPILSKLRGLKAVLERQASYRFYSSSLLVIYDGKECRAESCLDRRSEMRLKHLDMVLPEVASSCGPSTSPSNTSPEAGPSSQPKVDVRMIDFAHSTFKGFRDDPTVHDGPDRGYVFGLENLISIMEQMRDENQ
#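 ADP-Glo luminescence measures ADP made by human IP6K1 during a 2 h RT reaction with ATP/IP6 (mix at 1.3 mM/130 uM); top library doses 57.5 and 19.1 uM final.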
# GPT2 inhibitor = inhibitors of human GPT2 alanine aminotransferase; AID 1671188; Recombinant GPT2, coupled pyruvate oxidase/HRP Amplex Red fluorescence; 100,000 tested, 0.25% active; Q8TD30; Potency, µM (doses to about 57.7 µM), actives largely listed as inhibitors; further: nearly all actives have a fitted effect of over 60% in size
#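 GPT2 10ng/uL, a-KG 250uM, L-Ala 2mM, HEPES pH7.5 + 0.0001% Tween; 30 min RT. Then Amplex mix (PO/HRP/ThPP), 30 min RT dark, fluorescence. AOA 50uM used as positive control.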
# Numbers stand for hits; i = inactive; ? = inconclusive; nt = no result given; ! = not confirmed by another sample; [ ] = dose if it differs, or a comment. Unless noted, the call rests on the fitted dose curve; in most records, active means well fitted curve in the direction sought with a large enough effect; inconclusive means small, poorly fitted or top-dose-only effect, or another doubt; inactive means no such curve, though single readings can be large; an effect the other way counts as inactive or inconclusive.
SMILES,SNCA expr inhib,SNCA viab count,IP6K1 inhibitor,GPT2 inhibitor
CN(C)C(=O)NC1(c2ccccc2)CCN(CCC[C@]2(c3ccc(Cl)c(Cl)c3)CCCN(C(=O)c3ccccc3)C2)CC1,nt,?,i,i
CCNc1cc(N2CCC(CCC(=O)O)CC2)ncn1,1.3µM,i,i,i
CC(C)(C)C(=O)Nc1ccc(-c2nc3ccccc3s2)cc1,1.41µM,i,i,nt
Cc1cccc(C(=O)Nc2ccc(N3CCC(CCN4CCOCC4)CC3)c(C(=O)O)c2)c1,?,i,i,nt
Cc1nc(-c2cccnc2)sc1C(=O)Nc1ccccc1-c1cn2c(CN3CCOCC3)csc2n1,nt,i,i,i
COc1ccc(-c2cn3cc(C(=O)N4CCOCC4)nc3s2)cc1,i,i,i,i
C1CC(COCCc2noc(C3CNC3)n2)CCO1,?,4.47µM,i,i
CCNc1cc(N2CCC(CCC(=O)Nc3cccc(OC)c3)CC2)ncn1,7.9µM,i,i,i
COc1cc2nc(N3CCC(N4CCCCC4)CC3)nc(NC3CCCCCC3)c2cc1OC,nt,24µM,i,i
O=C(C1CC1)N1CCN(c2nccc(Nc3ccccc3F)n2)CC1,i,i,i,i
Cc1nn2c(c1-c1ccccc1-c1ccccc1)N(CCC(C)C)CCC2,1.12µM,?,i,i
O=C(NCc1cccc(C(F)(F)F)c1)C1CCN(Cc2ccccc2-c2ccccc2F)CC1,nt,nt,i,nt
Cc1ccc(CN(Cc2ccco2)C(=O)c2oc3ccc(C)cc3c2C)cc1,i,i,i,nt
O=C(c1ccc(Cl)cc1)N(Cc1ccco1)Cc1ccco1,i,i,i,nt
CCn1c(=N)n(CCOc2ccc(Br)cc2)c2ccccc21,25µM,?,i,nt
CNC[C@H](O)c1ccc(O)c(O)c1,i,i,i,14µM!
COc1ccc(OCC2CN(Cc3cccs3)C(=O)c3cccnc3O2)cc1 (stereo not given),nt,nt,i,nt
O=C(CNC(=O)c1cccc(-c2ccc(C(F)(F)F)cc2)c1)NCc1cccc(Cl)c1,?,i[12.5 µM],i,i
COc1ccc(CNC(=O)c2cccc(-c3ccc(OC)nn3)c2)cc1,nt,nt,i,nt
Cc1oc2ncnc(N3CCOCC3)c2c1C(=O)N1CCN(c2cccc(C(F)(F)F)c2)CC1,i,i,i,nt
Cc1ccc(S(=O)(=O)c2ccc([N+](=O)[O-])o2)cc1,nt,9.47µM,i,i
COc1cccc(-c2cccc(C(=O)N3CCCC3C(=O)NCc3ccccc3)c2)c1 (stereo not given),i,i[12.5 µM],i,i
COc1ccc(NS(=O)(=O)c2ccc3c(c2)[C@H]2C=CC[C@H]2[C@@H](c2ccc(C(=O)O)cc2)N3)cc1,i,i,-58,nt
FC(F)(F)c1cccc(Nc2nc3nonc3nc2Nc2ccc(Cl)cc2)c1,11.2µM,?,i,nt
CC(C)C[C@H](NC(=O)CNC(=O)OCc1ccccc1)C(=O)N[C@@H](Cc1ccccc1)C(=O)CCl,nt,23.8µM,i,i
SMILES,SNCA expr inhib,SNCA viab count,IP6K1 inhibitor,GPT2 inhibitor
CN(C)c1cccc(-c2c3c(=O)n(-c4ccccc4Cl)[nH]c3cc(=O)n2C)c1,i,?,i,15.3µM!
COc1ccc(NC(=O)Cn2c(=O)n(-c3ccc(C)c(C)c3)c(=O)c3c4c(sc32)CCCCC4)cc1Cl,i,?,-33.1,nt
O=C(CCC1CCN(c2cc(NC3CC3)ncn2)CC1)NCc1ccc(F)cc1,?,i,i,i
COc1cccc(-c2cn3cc(C(=O)N4CCOCC4)nc3s2)c1,13µM,?,i,i
CNC(=O)C1CCCN1Cc1cccc(-c2ccc(C)c(Cl)c2)c1 (stereo not given),nt,nt,i,nt
CCn1c2c(c(=O)n3ncc(C(=O)Nc4cc(Cl)ccc4OC)c13)CN(Cc1ccc(OC)cc1)CC2,?,i,i,nt
COc1ccccc1Nc1c2c(nc3ccc(NC(=O)c4cccc(OC)c4OC)cc13)CCCC2,?,16µM,i,nt
O=C(CCC1CCN(c2cc(NC3CC3)ncn2)CC1)NCc1ccccc1Cl,8.9µM,i,i,i
CCCNc1cc(N2CCC(CCC(=O)NCc3cccc(OC)c3)CC2)ncn1,2.2µM,i,i,i
Cc1ccc(C)c(-n2nc(-c3c(C)nc4scc(CC(=O)NCc5ccco5)n4c3=O)cc2C)c1,?,8.91µM,i,i
CCCNc1cc(N2CCC(CCC(=O)NCc3ccccc3Cl)CC2)ncn1,2.8µM,i,i,i
CNC(=O)c1cc(C2CC2)nc2c1c(C1CCCN(C(=O)Cc3ccc(F)cc3)C1)nn2C (stereo not given),nt,nt,i,nt
CCOc1ccccc1N1CC(c2nc3ccccc3n2CCOc2ccc(OC)cc2)CC1=O (stereo not given),?,?,i,nt
CC1=C[C@@H](CNC(=O)C2CCCCC2)[C@H](C(C)C)C[C@H]1CC(=O)N1CCN(c2ccccn2)CC1,?,28µM,i,i
COCCC1(NC(=O)C(C)c2ccccc2)CCN(S(C)(=O)=O)CC1 (stereo not given),i,20µM,i,i
O=C(Nc1ccc(Oc2ccccc2)cc1)O[C@@H]1CO[C@H]2[C@@H]1OC[C@@H]2NC(=S)Nc1cccc2ccccc12,?,i,i,i
CS(=O)(=O)c1ncc(Cl)c(C(=O)N(Cc2ccc(Cl)cc2)Cc2ccco2)n1,?,2.5µM,i,nt
Cc1ccc(NC(=O)C2(c3ccc4c(c3)OC(F)(F)O4)CC2)nc1-c1cccc(C(=O)O)c1,0.076µM,?,i,i
CC(=O)N(C)C1(c2ccccc2)CCN(CCC[C@]2(c3ccc(Cl)c(Cl)c3)CCCN(C(=O)c3ccccc3)C2)CC1,1.71µM,2.15µM!,i,?
O=C(CCC1CCN(c2cc(NC3CC3)ncn2)CC1)NCc1cc(F)cc(F)c1,4.5µM,i,i,i
CCN1CCC2(CCC1=O)CN(Cc1noc(CC(C)C)n1)CCN2C (stereo not given),i,i,i,i
COc1ccc(C(=O)N2CCC(C(NC(=O)c3ccccc3C)C(=O)NC(C)C(C)C)CC2)cc1 (stereo not given),i,20µM,i,i
COc1ccc(Nc2ccnc(N3CCCC(C(=O)NCCc4ccccc4F)C3)n2)cc1 (stereo not given),i,?,i,i
CC1(COCC2CC2)COc2ccc(C(=O)Nc3ccc4[nH]ccc4c3)cc2N1 (stereo not given),7.08µM,?,i,i
COc1ccc(F)cc1-c1ccc(CN2CCC(N[S+](=O)([O-])c3c(C)noc3C)C2)cc1 (stereo not given),nt,nt,i,nt
SMILES,SNCA expr inhib,SNCA viab count,IP6K1 inhibitor,GPT2 inhibitor
O=C(Cn1c(=O)n(-c2ccc(Cl)cc2)c(=O)c2c3c(sc21)CCC3)c1ccc(F)cc1,20µM,i,i,nt
COc1ccc(N(Cc2ccccc2)C(=O)c2nc(S(C)(=O)=O)ncc2Cl)cc1,?,6.3µM,-26,nt
CN(Cc1ccc2nsnc2c1)C(=O)c1ccc(CCC(C)(C)O)cc1,i,i,i,i
C#CC1(O)CC[C@H]2[C@@H]3CCC4=CCCC[C@@H]4[C@H]3CC[C@@]21C (stereo not given in full),i,i,i,i
CNC(=O)c1cc(-c2ccccc2F)nc2c1cnn2C,nt,nt,i,nt
C/C1=C/CCC2=CC(OC2=O)C(C)(C)/C=C/C1=O (stereo not given),nt,7.5µM,i,i
Cc1ccc(Nc2ccnc(N3CCC(NC(=O)c4ccc(C(F)(F)F)cc4)CC3)n2)cc1,25.1µM,?,i,i

# Assay outcomes deposited in PubChem BioAssay by National Center for Advancing Translational Sciences (NCATS).
